Measured values as given in PubChem BioAssay (EPA / NIEHS).
Activity calls are given as the source filed them. Rule for the calls: active = hit-call score of the fitted dose curve at least 0.9, where 1 is the maximum; inactive = score below 0.9.

What was measured:
[1] = read-out: Urokinase-type plasminogen activator receptor (uPAR), PLAUR (gene 5329); assay: BSK_4H_uPAR: BioMAP Diversity Plus: 4H Assay for Urokinase-type plasminogen activator receptor (uPAR) Biomarker Activity (AID 2283030); settings: primary human endothelial cells (HUVEC); actives raise or lower the signal
Method in brief: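 Human umbilical vein endothelial cells in the 4H system, 24 h after chemical dosing. Cell-surface uPAR measured by ELISA, fitted in both directions versus DMSO; cytotoxicity checked by SRB total protein in parallel cultures.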

[2] = read-out: Vascular endothelial growth factor receptor 2 (Homo sapiens) (UniProt P35968); assay: BSK_4H_VEGFRII: BioMAP Diversity Plus: 4H Assay for Vascular endothelial growth factor receptor 2 (VEGFR2) Biomarker Activity (AID 2283031); settings: primary human endothelial cells (HUVEC); actives raise or lower the signal;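 for AC50: cell-surface VEGFR2 protein level quantified by ELISA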
Method in brief: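 Primary human umbilical vein endothelial cells (4H system), 24 h exposure; cell-surface VEGFR2 measured by ELISA. Bidirectional fitting versus DMSO; cytotoxicity checked in parallel by SRB total-protein staining.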

[3] = read-out: Human Leukocyte Antigen - DR isotype (HLADR), HLA-DRA (gene 3122); assay: BSK_BE3C_HLADR: BioMAP Diversity Plus: BE3C Assay for Human Leukocyte Antigen - DR isotype (HLADR) Biomarker Activity (AID 2283032); settings: primary human bronchial epithelial cells; actives raise or lower the signal
Method in brief: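 BioMAP BE3C format: human bronchial epithelium, 24 h compound treatment, ELISA detection of HLA-DR, with bidirectional analysis relative to DMSO.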

[4] = read-out: Vascular cell adhesion molecule 1 (VCAM1), VCAM1 (gene 7412); assay: BSK_4H_VCAM1: BioMAP Diversity Plus: 4H Assay for Vascular cell adhesion molecule 1 (VCAM1) Biomarker Activity (AID 2283033); settings: primary human endothelial cells (HUVEC); actives raise or lower the signal
Method in brief: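 In this human endothelial (HUVEC) system, biomarker ELISA was run 24 h after compound addition, and total protein in parallel wells was assessed by SRB at 560 nm; DMSO served as negative control.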

[5] = read-out: Interferon-gamma inducible Protein 10 (IP10), CXCL10 (gene 3627); assay: BSK_BE3C_IP10: BioMAP Diversity Plus: BE3C Assay for Interferon-gamma inducible Protein 10 (IP10) Biomarker Activity (AID 2283034); settings: primary human bronchial epithelial cells; actives raise or lower the signal
Method in brief: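 BE3C cells (human bronchial epithelial, primary); 24 h exposure; ELISA for IP-10; DMSO-referenced bidirectional fit.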

[6] = read-out: Monokine induced gamma interferon (MIG), CXCL9 (gene 4283); assay: BSK_BE3C_MIG: BioMAP Diversity Plus: BE3C Assay for Monokine induced gamma interferon (MIG) Biomarker Activity (AID 2283035); settings: primary human bronchial epithelial cells; actives raise or lower the signal
Method in brief: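 hu bronchial epithelial 1° cells, 24 h cpd; MIG by ELISA; bidirectional fit, DMSO = baseline.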

[7] = read-out: Transforming growth factor beta 1 (TGFb1), TGFB1 (gene 7040); assay: BSK_BE3C_TGFb1: BioMAP Diversity Plus: BE3C Assay for Transforming growth factor beta 1 (TGFb1) Biomarker Activity (AID 2283036); settings: primary human bronchial epithelial cells; actives raise or lower the signal
Method in brief: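 TGF-b1 measured via ELISA, 24 h after chemical dosing of human bronchial epithelial cells (BE3C). Overt cytotoxicity assessed in parallel by SRB (0.1%, TCA-fixed, 560 nm); analysis bidirectional relative to DMSO.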

[8] = read-out: Plasminogen activator inhibitor-1 (PAI1), SERPINE1 (gene 5054); assay: BSK_BE3C_PAI1: BioMAP Diversity Plus: BE3C Assay for Plasminogen activator inhibitor-1 (PAI1) Biomarker Activity (AID 2283037); settings: primary human bronchial epithelial cells; actives raise or lower the signal
Method in brief: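 In this multiplexed primary-cell system, bronchial epithelial cells receive test chemical and are sampled at 24 h. PAI-1 is read by ELISA, with DMSO serving as negative control for bidirectional fitting.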

[9] = read-out: urokinase plasminogen activator (uPA), PLAU (gene 5328); assay: BSK_BE3C_uPA: BioMAP Diversity Plus: BE3C Assay for urokinase plasminogen activator (uPA) Biomarker Activity (AID 2283038); settings: primary human bronchial epithelial cells; actives raise or lower the signal
Method in brief: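 Primary human bronchial epithelial cells, uPA measured by ELISA 24 h after dosing. Bidirectional change relative to DMSO; cytotoxicity checked in parallel cultures by sulforhodamine B total-protein staining.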

[10] = read-out: Urokinase-type plasminogen activator receptor (uPAR), PLAUR (gene 5329); assay: BSK_BE3C_uPAR: BioMAP Diversity Plus: BE3C Assay for Urokinase-type plasminogen activator receptor (uPAR) Biomarker Activity (AID 2283039); settings: primary human bronchial epithelial cells; actives raise or lower the signal
Method in brief: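 Chemically treated human bronchial epithelial cells (lung primary) are assayed for uPAR by ELISA after 24 h, with data fitted in both directions using DMSO as negative control.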

[11] = read-out: Interleukin-6 (IL6), IL6 (gene 3569); assay: BSK_CASM3C_IL6: BioMAP Diversity Plus: CASM3C Assay for Interleukin-6 (IL6) Biomarker Activity for (AID 2283040); settings: primary human coronary artery smooth muscle cells; actives raise or lower the signal
[12] = read-out: Tissue plasminogen activator (tPA), PLAT (gene 5327); assay: BSK_BE3C_tPA: BioMAP Diversity Plus: BE3C Assay for Tissue plasminogen activator (tPA) Biomarker Activity (AID 2283041); settings: primary human bronchial epithelial cells; actives raise or lower the signal
Method in brief: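 Using human lung primary bronchial epithelial cells, tPA was measured by ELISA 24 h after dosing; data fitted relative to DMSO.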

[13] = read-out: Interleukin-8 (IL8), CXCL8 (gene 3576); assay: BSK_CASM3C_IL8: BioMAP Diversity Plus: CASM3C Assay for Interleukin-8 (IL8) Biomarker Activity (AID 2283042); settings: primary human coronary artery smooth muscle cells; actives raise or lower the signal;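 note: IL-8 protein level quantified by ELISA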
[14] = read-out: Human Leukocyte Antigen - DR isotype (HLADR), HLA-DRA (gene 3122); assay: BSK_CASM3C_HLADR: BioMAP Diversity Plus: CASM3C Assay for Human Leukocyte Antigen - DR isotype (HLADR) Biomarker Activity (AID 2283043); settings: primary human coronary artery smooth muscle cells; actives raise or lower the signal;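 note: cell-surface HLA-DR protein level quantified by ELISA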
[15] = read-out: Macrophage colony-stimulating factor (MCSF), CSF1 (gene 1435); assay: BSK_CASM3C_MCSF: BioMAP Diversity Plus: CASM3C Assay for Macrophage colony-stimulating factor (MCSF) Biomarker Activity (AID 2283044); settings: primary human coronary artery smooth muscle cells; actives raise or lower the signal;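 note: M-CSF protein amount quantified by ELISA after 24 h exposure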
[16] = read-out: Low-density lipoprotein receptor (LDLR), LDLR (gene 3949); assay: BSK_CASM3C_LDLR: BioMAP Diversity Plus: CASM3C Assay for Low-density lipoprotein receptor (LDLR) Biomarker Activity (AID 2283045); settings: primary human coronary artery smooth muscle cells; actives raise or lower the signal;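 note: LDLR protein level on the cell surface quantified by ELISA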
[17] = read-out: Monocyte Chemoattractant Protein-1 (MCP1), CCL2 (gene 6347); assay: BSK_CASM3C_MCP1: BioMAP Diversity Plus: CASM3C Assay for Monocyte Chemoattractant Protein-1 (MCP1) Biomarker Activity (AID 2283046); settings: primary human coronary artery smooth muscle cells; actives raise or lower the signal;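 note: MCP-1 level quantified by ELISA 24 h after dosing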
[18] = BSK_CASM3C_Proliferation: Cell Proliferation Assessment in the BioMAP Diversity Plus: CASM3C Assay (AID 2283047); settings: primary human coronary artery smooth muscle cells;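 note: sulforhodamine B total protein stain as relative cell number at 560 nm; sub-confluent cells exposed 48 h before staining; fitted both ways against DMSO so gain or loss of cell number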
[19] = read-out: Monokine induced gamma interferon (MIG), CXCL9 (gene 4283); assay: BSK_CASM3C_MIG: BioMAP Diversity Plus: CASM3C Assay for Monokine induced gamma interferon (MIG) Biomarker Activity (AID 2283048); settings: primary human coronary artery smooth muscle cells; actives raise or lower the signal;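 note: MIG protein level measured by ELISA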
[20] = read-out: serum amyloid A (SAA), SAA1 (gene 6288); assay: BSK_CASM3C_SAA: BioMAP Diversity Plus: CASM3C Assay for serum amyloid A (SAA) Biomarker Activity (AID 2283049); settings: primary human coronary artery smooth muscle cells; actives raise or lower the signal;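 note: SAA protein level quantified by ELISA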

Measured: AC50

CC(C)N1C(=O)N(c2ccccc2)CSC1=NC(C)(C)C
active: [1] 31.7 µM | [3] 28.9 µM | [4] 29.8 µM | [5] 30.4 µM | [10] 33.7 µM | [18] 30 µM
inactive: all other assays above

COCc1cnc(C2=NC(C)(C(C)C)C(=O)N2)c(C(=O)O)c1 (stereo unspecified)
inactive: all assays above

CN/C(=N\[N+](=O)[O-])NCc1cnc(Cl)s1
not listed: [1]
inactive: all other assays above

CS(=O)(=O)c1ccc(C(=O)C2C(=O)CCCC2=O)c([N+](=O)[O-])c1
not listed: [1]
inactive: all other assays above

Nc1cnn(-c2ccccc2)c(=O)c1Cl
inactive: all assays above

CC1(C)CON(Cc2ccccc2Cl)C1=O
active: [7] 37.2 µM
inactive: all other assays above

N#CN=C1SCCN1Cc1ccc(Cl)nc1
inactive: all assays above

Cc1nc(N(C)C)nc(OC(=O)N(C)C)c1C
inactive: all assays above

CC(C)Oc1cccc(NC(=O)c2ccccc2C(F)(F)F)c1
inactive: all assays above

COP(=O)(OC)O/C(C)=C/C(=O)N(C)C
inactive: all assays above

N#Cc1c(Cl)cccc1Cl
inactive: all assays above

CCN(CC)c1nc(C)cc(OP(=S)(OC)OC)n1
active: [3] 20 µM | [14] 11.8 µM
inactive: all other assays above

Cc1cnc(C2=NC(C)(C(C)C)C(=O)N2)c(C(=O)O)c1 (stereo unspecified)
active: [7] 4.93 µM
inactive: all other assays above

Cc1c(COC(=O)[C@@H]2[C@H](/C=C(\Cl)C(F)(F)F)C2(C)C)cccc1-c1ccccc1
active: [4] 3.91 µM
inactive: all other assays above

O=P(O)(O)CCCl
inactive: all assays above

CCCCOCN(C(=O)CCl)c1c(CC)cccc1CC
inactive: [16] | [19] | [20]
active: [1] 38.8 µM | [2] 31.1 µM | [3] 29.8 µM | [4] 28.9 µM | [5] 35.5 µM | [6] 36.5 µM | [7] 31.9 µM | [8] 30.7 µM | [9] 31.4 µM | [10] 32.2 µM | [11] 4.92 µM | [12] 36.9 µM | [13] 5.08 µM | [14] 26.1 µM | [15] 28.8 µM | [17] 33.2 µM | [18] 27.4 µM

CCOc1nc(F)cc2nc(S(=O)(=O)Nc3c(Cl)cccc3Cl)nn12
active: [3] 27.9 µM | [5] 31.4 µM | [8] 20.9 µM
inactive: all other assays above

Cc1cc(C)nc(Nc2ccccc2)n1
inactive: all assays above

Nc1c(Cl)c(Cl)nc(C(=O)O)c1Cl
inactive: all assays above

Cn1c(-c2ccccc2)cc(-c2ccccc2)[n+]1C
active: [3] 3.97 µM | [5] 16.5 µM
not listed: [1]
inactive: all other assays above

CNC(=O)Oc1cccc2ccccc12
active: [4] 20 µM | [18] 26.2 µM
inactive: all other assays above

Nc1c(Cl)c(F)nc(OCC(=O)O)c1Cl
inactive: all assays above

COC(=O)NC(=S)Nc1ccccc1NC(=S)NC(=O)OC
active: [4] 0.312 µM | [10] 1.46 µM
not listed: [1]
inactive: all other assays above

CNC(=O)N(C)c1nnc(C(C)(C)C)s1
inactive: all assays above

CO/N=C(/C1=NOCCO1)c1ccccc1Oc1ncnc(Oc2ccccc2Cl)c1F
active: [1] 15.5 µM | [3] 11.1 µM | [16] 13.5 µM | [18] 12.9 µM
inactive: all other assays above

COP(=S)(OC)SCn1nnc2ccccc2c1=O
inactive: all assays above

N#Cc1c[nH]cc1-c1cccc2c1OC(F)(F)O2
active: [1] 14.7 µM | [4] 20 µM | [18] 20 µM
inactive: all other assays above
